For this experiment, the target named is PUM1 PUF domain R5-HRR (Homo sapiens, UniProt Q14671 828-1176, C1007H;Q1011R). Description: yeast three-hybrid, YBZ-1, SC-Leu-His + 0.5 mM 3-AT, 4 days. Particulars: tags: N-Gal4 AD-HA kept; label: inside an RPR1-promoter hybrid RNA with tandem MS2 sites; ssRNA. The essentials:
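The interaction score is the logarithmic change in variant frequency from input to selection. It uses log2, with a pseudocount of 1 for absent variants, and frequencies came from PCR-amplified, Illumina-sequenced repeat regions. The libraries were Pumilio-1 PUF domains randomized at the three base-contacting residues per repeat, co-expressed with matching RNA elements in strain YBZ-1 (LexA–MS2 coat fusion, HIS3 reporter). Plating lasted four days on SC-Leu (input) or SC-Leu-His + 0.5 mM 3-AT (selection).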
In the case of “GGCUAGAACUAGUGGAUCCCCCGGCGCCCGGCGGCUCGAGCCCGGGUAAGUGUUAAUAGUCUGCAUGCCGCCGGGCGCCAUGCCUGCAGGUCGACUCUAGAAAACAUG”, the binding signal is 4.62 log2 enrichment (interaction score).

Take “GGCUAGAACUAGUGGAUCCCCCGGCGCCCGGCGGCUCGAGCCCGGGUAAGUGUAAAUAGUCUGCAUGCCGCCGGGCGCCAUGCCUGCAGGUCGACUCUAGAAAACAUG”: the binding signal is 1.38 log2 enrichment (interaction score).

Turning to “GGCUAGAACUAGUGGAUCCCCCGGCGCCCGGCGGCUCGAGCCCGGGUAAGUGUCAAUAGUCUGCAUGCCGCCGGGCGCCAUGCCUGCAGGUCGACUCUAGAAAACAUG”, the binding signal is 2.4 log2 enrichment (interaction score).

(Values after PMC8384837, “Expanding the binding specificity for RNA recognition by a PUF domain”.)
